Data published in PubChem BioAssay (EPA / NIEHS).
Activity calls are given as the source filed them. How the source made its calls: active means hit-call score of the fitted dose curve at least 0.9, where 1 is the maximum; inactive means score below 0.9.

How the values were obtained:
Details in all cases: mRNA level, 48 h; actives raise or lower the signal
CYP2E1 (gene 1571) = assay: LTEA_HepaRG_CYP2E1: Life Technologies and Expression Analysis (LTEA) Assay for CYP2E1 using HepaRG (AID 2283485)
Procedure, shortened: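 HepaRG cells in serum-free induction medium exposed 48 h to test chemicals, 8 half-log concentrations up to 100 uM in 0.5% DMSO, duplicate. CYP2E1 mRNA by qRT-PCR, normalized to ACTB, GAPDH, POLR2A; bidirectional fit versus DMSO.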

CYP4A11 (gene 1579) = assay: LTEA_HepaRG_CYP4A11: Life Technologies and Expression Analysis (LTEA) Assay for CYP4A11 using HepaRG (AID 2283486)
Procedure, shortened: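 Readout is CYP4A11 mRNA induction or suppression (qRT-PCR, ACTB/GAPDH/POLR2A normalization) in human HepaRG cells after 48 h chemical treatment, concentrations to 100 uM in 0.5% DMSO, fitted bidirectionally against vehicle.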

[1] = read-out: Cytochrome P450 3A4 (Homo sapiens) (UniProt P08684); assay: LTEA_HepaRG_CYP3A4: Life Technologies and Expression Analysis (LTEA) Assay for CYP3A4 using HepaRG (AID 2283487)
Procedure, shortened: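 In a human hepatic line (HepaRG), duplicate wells were treated 48 h with up to 100 uM chemical in half-log dilutions. Endpoint: CYP3A4 mRNA induction or loss relative to 0.5% DMSO vehicle, by qRT-PCR.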

[2] = read-out: DNA damage-inducible transcript 3 (DDIT3), DDIT3 (gene 1649); assay: LTEA_HepaRG_DDIT3: Life Technologies and Expression Analysis (LTEA) Assay for DNA damage-inducible transcript 3 (DDIT3) using HepaRG (AID 2283488)
Procedure, shortened: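 Differentiated human HepaRG cells in serum-free induction medium were exposed in duplicate for 48 h to 8 concentrations (top 100 uM, half-log steps, 0.5% DMSO). DDIT3 mRNA measured by TaqMan qRT-PCR, normalized to ACTB/GAPDH/POLR2A; bidirectional fit versus DMSO.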

[3] = read-out: Pro-epidermal growth factor (Homo sapiens) (UniProt P01133); assay: LTEA_HepaRG_EGF: Life Technologies and Expression Analysis (LTEA) Assay for Epidermal growth factor (EGF) using HepaRG (AID 2283489)
Procedure, shortened: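 EGF expression changes in human HepaRG cells are scored by bidirectional fitting relative to 0.5% DMSO controls. Chemicals are tested at eight half-log concentrations up to 100 uM for 48 h in serum-free induction medium.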

[4] = read-out: Early growth response protein 1 (EGR1) transcription factor, EGR1 (gene 1958); assay: LTEA_HepaRG_EGR1: Life Technologies and Expression Analysis (LTEA) Assay for Early growth response protein 1 (EGR1) transcription factor using HepaRG (AID 2283490)
Procedure, shortened: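 Differentiated HepaRG cells in serum-free induction medium exposed 48 hours, duplicate, to 8 half-log concentrations up to 100 uM in 0.5% DMSO. EGR1 mRNA measured by TaqMan qRT-PCR, normalized to ACTB, GAPDH, POLR2A; bidirectional fit versus DMSO.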

[5] = read-out: Ezrin (EZR), EZR (gene 7430); assay: LTEA_HepaRG_EZR: Life Technologies and Expression Analysis (LTEA) Assay for Ezrin (EZR) using HepaRG (AID 2283491)
Procedure, shortened: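 Gain or loss of EZR mRNA is scored relative to 0.5% DMSO in human HepaRG cultures treated 48 h with test chemicals in duplicate, eight half-log concentrations from 100 uM.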

[6] = read-out: Cytochrome P450 3A7 (Homo sapiens) (UniProt P24462); assay: LTEA_HepaRG_CYP3A7: Life Technologies and Expression Analysis (LTEA) Assay for CYP3A7 using HepaRG (AID 2283492)
Procedure, shortened: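 Cells were thawed, plated, cultured 48 h, then treated for a further 48 h with chemicals (eight-point half-log series from 100 uM, 0.5% DMSO). RNA was isolated and CYP3A7 expression quantified by qRT-PCR normalised to ACTB, GAPDH and POLR2A.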

CYP3A5 (gene 1577) = assay: LTEA_HepaRG_CYP3A5: Life Technologies and Expression Analysis (LTEA) Assay for CYP3A5 using HepaRG (AID 2283493)
Procedure, shortened: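 Differentiated HepaRG cells in serum-free induction medium were dosed 48 h with test chemicals (8-point half-log series, top 100 uM, 0.5% DMSO, duplicate). CYP3A5 mRNA measured by qRT-PCR, normalized to ACTB, GAPDH, POLR2A; bidirectional fit versus DMSO.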

[7] = read-out: Fatty Acid-Binding Protein 1 (FABP1), FABP1 (gene 2168); assay: LTEA_HepaRG_FABP1: Life Technologies and Expression Analysis (LTEA) Assay for Fatty Acid-Binding Protein 1 (FABP1) using HepaRG (AID 2283494)
Procedure, shortened: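 Differentiated human HepaRG cells exposed 48 h in serum-free induction medium to eight half-log concentrations up to 100 uM (0.5% DMSO), duplicate. FABP1 mRNA by qRT-PCR, normalised to ACTB, GAPDH, POLR2A; bidirectional fitting against DMSO.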

[8] = read-out: Cytochrome P450 4A22 (Homo sapiens) (UniProt Q5TCH4); assay: LTEA_HepaRG_CYP4A22: Life Technologies and Expression Analysis (LTEA) Assay for Cytochrome P450 4A22 (CYP4A22) using HepaRG (AID 2283495)
Procedure, shortened: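 Cryopreserved HepaRG cells, plated and cultured 48 h, then switched to serum-free induction medium and treated 48 h (duplicates, up to 100 uM, half-log steps, 0.5% DMSO). Expression change of CYP4A22 was fitted bidirectionally against vehicle.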

[9] = read-out: Cytochrome P450 7A1 (Homo sapiens) (UniProt P22680); assay: LTEA_HepaRG_CYP7A1: Life Technologies and Expression Analysis (LTEA) Assay for Cytochrome P450 7A1 (CYP7A1) using HepaRG (AID 2283496)
Procedure, shortened: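 Gene expression endpoint in human HepaRG liver cells treated for 48 h with test chemicals (up to 100 uM, 0.5% DMSO). Values come from bidirectional concentration-response fitting versus DMSO.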

[10] = read-out: Glutathione S-Transferase (GSTA2), GSTA2 (gene 2939); assay: LTEA_HepaRG_GSTA2: Life Technologies and Expression Analysis (LTEA) Assay for Glutathione S-Transferase (GSTA2) using HepaRG (AID 2283497)
Procedure, shortened: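 Differentiated human HepaRG cells were exposed in duplicate for 48 h in serum-free induction medium, 8 points from 100 uM top in half-log steps, 0.5% DMSO. GSTA2 mRNA was measured by TaqMan qRT-PCR, normalized to ACTB, GAPDH and POLR2A; bidirectional fit versus DMSO.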

[11] = read-out: Glutamate-cysteine ligase catalytic (GCLC), GCLC (gene 2729); assay: LTEA_HepaRG_GCLC: Life Technologies and Expression Analysis (LTEA) Assay for Glutamate-cysteine ligase catalytic (GCLC) using HepaRG (AID 2283498)
Procedure, shortened: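 Differentiated HepaRG cells exposed 48 h in serum-free induction medium, eight-point half-log series topping at 100 uM in 0.5% DMSO, duplicates. GCLC mRNA by qRT-PCR normalized to ACTB, GAPDH and POLR2A, fitted bidirectionally versus DMSO.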

[12] = read-out: growth arrest and DNA damage 45 (GADD45G), GADD45G (gene 10912); assay: LTEA_HepaRG_GADD45G: Life Technologies and Expression Analysis (LTEA) Assay for growth arrest and DNA damage 45 (GADD45G) using HepaRG (AID 2283499)
Procedure, shortened: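 Human hepatic HepaRG line treated 48 h with chemicals (eight concentrations, half-log steps from 100 uM); transcript induction or repression of GADD45G scored by qRT-PCR versus DMSO vehicle.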

[13] = read-out: Glutamate-cysteine ligase regulatory (GCLM), GCLM (gene 2730); assay: LTEA_HepaRG_GCLM: Life Technologies and Expression Analysis (LTEA) Assay for Glutamate-cysteine ligase regulatory (GCLM) using HepaRG (AID 2283500)
Procedure, shortened: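 Differentiated human HepaRG cells exposed 48 h in serum-free induction medium to 8-point half-log concentrations (top 100 uM, 0.5% DMSO), in duplicate. GCLM mRNA quantified by qRT-PCR, normalized to ACTB, GAPDH, POLR2A; bidirectional fitting versus DMSO.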

[14] = read-out: Glutathione S-transferase M3 (GSTM3), GSTM3 (gene 2947); assay: LTEA_HepaRG_GSTM3: Life Technologies and Expression Analysis (LTEA) Assay for Glutathione S-transferase M3 (GSTM3) using HepaRG (AID 2283501)
Procedure, shortened: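 Changes in GSTM3 expression, an oxidative-stress marker, were scored by bidirectional curve fitting against 0.5% DMSO vehicle. Human HepaRG cultures received chemicals for 48 h in duplicate, highest concentration 100 uM with half-log dilutions.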

[15] = read-out: Heat shock 70 kDa protein 1 (HSPA1A), gene 3303; assay: LTEA_HepaRG_HSPA1A: Life Technologies and Expression Analysis (LTEA) Assay for Heat shock 70 kDa protein 1 (HSPA1A) using HepaRG (AID 2283502)
Procedure, shortened: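 Differentiated human HepaRG cells in serum-free induction medium were exposed in duplicate for 48 h to eight concentrations (top 100 uM, half-log steps, 0.5% DMSO). HSPA1A mRNA was quantified by qRT-PCR, normalized to ACTB, GAPDH and POLR2A, and fitted bidirectionally against DMSO.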

[16] = read-out: Hypoxia-inducible factor 1-alpha (Homo sapiens) (UniProt Q16665); assay: LTEA_HepaRG_HIF1A: Life Technologies and Expression Analysis (LTEA) Assay for Hypoxia-inducible factor 1 (HIF1A) Trancription factor using HepaRG (AID 2283503)
Procedure, shortened: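 HepaRG, 48 h exposure, 8-pt half-log series from 100 uM, 0.5% DMSO vehicle, duplicates. Readout: HIF1A transcript by qRT-PCR (Fluidigm array), housekeeping-normalised. Bidirectional curve fit vs DMSO baseline.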

[17] = read-out: 3-Hydroxy-3-Methylglutaryl-CoA Synthase 2 (HMGCS2), HMGCS2 (gene 3158); assay: LTEA_HepaRG_HMGCS2: Life Technologies and Expression Analysis (LTEA) Assay for 3-Hydroxy-3-Methylglutaryl-CoA Synthase 2 (HMGCS2) using HepaRG (AID 2283504)
Procedure, shortened: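 Expression of HMGCS2 in human HepaRG liver cells is measured by qRT-PCR 48 h after dosing (highest 100 uM, half-log series, 0.5% DMSO). Values come from bidirectional concentration-response fitting with DMSO as baseline.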

Measured: outcome

Chain of Cytochrome P450 3A7 (Homo sapiens) (P24462 whole entry, looked up): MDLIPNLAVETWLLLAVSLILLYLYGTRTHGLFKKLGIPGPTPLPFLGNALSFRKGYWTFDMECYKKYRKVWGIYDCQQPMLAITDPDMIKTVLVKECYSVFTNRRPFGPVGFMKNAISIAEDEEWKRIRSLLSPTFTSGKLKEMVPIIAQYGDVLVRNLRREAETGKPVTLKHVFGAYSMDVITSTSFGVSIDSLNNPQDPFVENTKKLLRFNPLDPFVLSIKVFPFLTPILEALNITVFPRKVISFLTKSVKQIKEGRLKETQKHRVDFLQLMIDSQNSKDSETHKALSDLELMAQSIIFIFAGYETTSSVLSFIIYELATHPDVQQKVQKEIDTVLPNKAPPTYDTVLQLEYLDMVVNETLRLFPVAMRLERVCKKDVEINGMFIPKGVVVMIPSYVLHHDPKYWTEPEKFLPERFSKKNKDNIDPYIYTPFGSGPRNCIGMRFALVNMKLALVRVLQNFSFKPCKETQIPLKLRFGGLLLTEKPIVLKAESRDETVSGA
Chain of Hypoxia-inducible factor 1-alpha (Homo sapiens) (Q16665 whole entry, looked up): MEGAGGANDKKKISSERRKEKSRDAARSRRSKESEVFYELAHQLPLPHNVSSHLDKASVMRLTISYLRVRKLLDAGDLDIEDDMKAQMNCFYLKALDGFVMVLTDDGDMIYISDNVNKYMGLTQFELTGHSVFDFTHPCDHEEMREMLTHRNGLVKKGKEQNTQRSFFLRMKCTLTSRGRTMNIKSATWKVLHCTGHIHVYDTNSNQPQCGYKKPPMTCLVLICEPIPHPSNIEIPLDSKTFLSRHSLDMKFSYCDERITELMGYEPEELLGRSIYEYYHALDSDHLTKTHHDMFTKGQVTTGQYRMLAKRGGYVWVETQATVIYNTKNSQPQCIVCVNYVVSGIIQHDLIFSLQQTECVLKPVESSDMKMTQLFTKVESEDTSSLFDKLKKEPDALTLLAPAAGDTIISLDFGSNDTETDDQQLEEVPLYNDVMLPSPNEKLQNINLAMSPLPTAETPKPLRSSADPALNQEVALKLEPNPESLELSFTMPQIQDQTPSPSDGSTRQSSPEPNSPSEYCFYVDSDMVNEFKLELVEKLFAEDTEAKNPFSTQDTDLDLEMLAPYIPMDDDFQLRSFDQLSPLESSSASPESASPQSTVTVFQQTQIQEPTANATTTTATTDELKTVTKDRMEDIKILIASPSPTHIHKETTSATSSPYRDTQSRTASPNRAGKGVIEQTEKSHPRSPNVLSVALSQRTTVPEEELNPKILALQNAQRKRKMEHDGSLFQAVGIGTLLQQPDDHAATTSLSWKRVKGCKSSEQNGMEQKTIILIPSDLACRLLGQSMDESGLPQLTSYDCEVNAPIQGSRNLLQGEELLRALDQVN
Chain of Cytochrome P450 3A4 (Homo sapiens) (P08684 whole entry, looked up): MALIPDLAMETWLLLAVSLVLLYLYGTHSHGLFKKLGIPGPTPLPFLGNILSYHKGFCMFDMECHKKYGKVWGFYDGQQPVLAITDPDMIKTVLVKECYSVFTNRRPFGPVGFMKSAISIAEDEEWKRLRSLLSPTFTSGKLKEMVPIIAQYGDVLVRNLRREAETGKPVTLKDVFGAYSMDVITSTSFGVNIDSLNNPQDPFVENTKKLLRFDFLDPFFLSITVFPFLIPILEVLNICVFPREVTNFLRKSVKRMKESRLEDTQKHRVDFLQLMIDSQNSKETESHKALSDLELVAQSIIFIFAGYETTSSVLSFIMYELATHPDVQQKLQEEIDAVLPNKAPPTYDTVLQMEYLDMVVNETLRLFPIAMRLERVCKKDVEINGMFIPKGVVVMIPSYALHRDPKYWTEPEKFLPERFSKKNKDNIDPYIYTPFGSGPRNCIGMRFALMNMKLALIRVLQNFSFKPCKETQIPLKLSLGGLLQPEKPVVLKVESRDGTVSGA

CCC(C)=NO
inactive: all assays above
